# Source: the supplement of paper PMC8728848
# Shown is part of a subset that was picked to be rich in the strongest signals.
# B1: MGL1 (Mus musculus), P49300 (protein)
# chain: MIYENLQNSRIEEKTQEPGKAPSQSFLWRILSWTHLLLFSLGLSLLLLVVVSVIGSQNSQLRRDLGTLRATLDNTTSKIKAEFQSLDSRADSFEKGISSLKVDVEDHRQELQAGRDLSQKVTSLESTVEKREQALKTDLSDLTDHVQQLRKDLKALTCQLANLKNNGSEVACCPLHWTEHEGSCYWFSESEKSWPEADKYCRLENSHLVVVNSLEEQNFLQNRLANVVSWIGLTDQNGPWRWVDGTDFEKGFKNWAPLQPDNWFGHGLGGGEDCAHITTGGPWNDDVCQRTFRWICEMKLAKES
# Legend:
# Test in all cases: glycan array binding signal (z-score within array); higher = stronger binding
# Settings in all cases: glycan notation: IUPAC condensed, linker removed
# [1] = molecular target: Fuc(a1-2)Gal(b1-4)GlcNAc(b1-2)Man
# In short: (§1)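 The Consortium for Functional Glycomics database supplied 3228 glycan arrays, of which those lacking an available protein sequence were dropped. The binding signal, a within-array Z-score, was averaged across arrays of the same protein sequence and across linkers. Negative scores can be read as non-binding.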
# [2] = molecular target: Fuc(a1-2)Gal(b1-4)[Fuc(a1-3)]GlcNAc(b1-2)[Fuc(a1-2)Gal(b1-4)[Fuc(a1-3)]GlcNAc(b1-4)]Man(a1-3)[Fuc(a1-2)Gal(b1-4)[Fuc(a1-3)]GlcNAc(b1-2)Man(a1-6)]Man(b1-4)GlcNAc(b1-4)GlcNAc
# In short: as §1
# [3] = molecular target: Fuc(a1-2)Gal6S(b1-4)Glc6S
# In short: as §1
# [4] = molecular target: Fuc(a1-2)[Gal(a1-3)]Gal(b1-3)GalNAc
# In short: as §1
# [5] = molecular target: Fuc(a1-2)[Gal(a1-3)]Gal(b1-4)GlcNAc(b1-2)Man(a1-3)[Fuc(a1-2)[Gal(a1-3)]Gal(b1-4)GlcNAc(b1-2)Man(a1-6)]Man(b1-4)GlcNAc(b1-4)[Fuc(a1-6)]GlcNAc
# In short: as §1
# [6] = molecular target: Fuc(a1-2)[Gal(a1-4)]Gal(b1-4)GlcNAc
# In short: as §1
# [7] = molecular target: Fuc(a1-2)[GalNAc(a1-3)]Gal(b1-4)GlcNAc(b1-6)GalNAc
# In short: as §1
# [8] = molecular target: Fuc(a1-3)[Gal(b1-4)]GlcNAc
# In short: as §1
# [9] = molecular target: Fuc(a1-3)[Gal(b1-4)]GlcNAc(b1-3)Gal(b1-4)[Fuc(a1-3)]GlcNAc
# In short: as §1
# [10] = molecular target: Fuc(a1-3)[Gal(b1-4)]GlcNAc(b1-3)Gal(b1-4)[Fuc(a1-3)]GlcNAc(b1-3)Gal(b1-4)[Fuc(a1-3)]GlcNAc
# In short: as §1
# [11] = molecular target: Fuc(a1-3)[Gal(b1-4)]GlcNAc(b1-4)Gal(b1-4)[Fuc(a1-3)]GlcNAc(b1-4)Gal(b1-4)[Fuc(a1-3)]GlcNAc
# In short: as §1
# Fuc(a1-4)GlcNAc = molecular target: Fuc(a1-4)GlcNAc
# In short: as §1
# [12] = molecular target: Gal(a1-3)Gal(b1-3)[Fuc(a1-4)]GlcNAc(b1-2)Man(a1-3)[Gal(a1-3)Gal(b1-3)[Fuc(a1-4)]GlcNAc(b1-2)Man(a1-6)]Man(b1-4)GlcNAc(b1-4)GlcNAc
# In short: as §1
# [13] = molecular target: Gal(a1-3)[Gal(a1-4)]Gal(b1-4)GlcNAc
# In short: as §1
# [14] = molecular target: Gal(a1-4)Gal(b1-3)GlcNAc(b1-2)Man(a1-3)[Gal(a1-4)Gal(b1-3)GlcNAc(b1-2)Man(a1-6)]Man(b1-4)GlcNAc(b1-4)GlcNAc
# In short: as §1
# Gal(b1-3)Gal = molecular target: Gal(b1-3)Gal
# In short: as §1
# Gal(b1-3)GalNAc = molecular target: Gal(b1-3)GalNAc
# In short: as §1
# [15] = molecular target: Gal(b1-3)[Neu5Ac(a2-6)]GalNAc
# In short: as §1
# [16] = molecular target: Gal(b1-3)[Neu5Ac(a2-6)]GlcNAc(b1-4)Gal(b1-4)Glc
# In short: as §1
# [17] = molecular target: Gal(b1-4)GlcNAc(b1-2)Man(a1-3)[Gal(b1-4)GlcNAc(b1-2)Man(a1-6)][Gal(b1-4)GlcNAc(b1-4)]Man(b1-4)GlcNAc(b1-4)[Fuc(a1-6)]GlcNAc
# In short: as §1
# [18] = molecular target: Gal(b1-4)GlcNAc(b1-2)Man(a1-3)[Man(a1-6)]Man(b1-4)GlcNAc(b1-4)GlcNAc
# In short: as §1
# [19] = molecular target: Gal(b1-4)GlcNAc(b1-3)Gal(b1-4)GlcNAc(b1-2)Man(a1-3)[Gal(b1-4)GlcNAc(b1-3)Gal(b1-4)GlcNAc(b1-2)Man(a1-6)]Man(b1-4)GlcNAc(b1-4)GlcNAc
# In short: as §1
# [20] = molecular target: Gal(b1-4)GlcNAc(b1-3)Gal(b1-4)GlcNAc(b1-3)Gal(b1-4)GlcNAc(b1-2)Man(a1-3)[Gal(b1-4)GlcNAc(b1-3)Gal(b1-4)GlcNAc(b1-3)Gal(b1-4)GlcNAc(b1-2)Man(a1-6)]Man(b1-4)GlcNAc(b1-4)GlcNAc
# In short: as §1
# [21] = molecular target: Gal(b1-4)GlcNAc(b1-3)Gal(b1-4)GlcNAc(b1-3)Gal(b1-4)GlcNAc(b1-3)Gal(b1-4)GlcNAc(b1-3)Gal(b1-4)GlcNAc(b1-2)Man(a1-3)[Gal(b1-4)GlcNAc(b1-3)Gal(b1-4)GlcNAc(b1-3)Gal(b1-4)GlcNAc(b1-3)Gal(b1-4)GlcNAc(b1-3)Gal(b1-4)GlcNAc(b1-2)Man(a1-6)]Man(b1-4)GlcNAc(b1-4)GlcNAc
# In short: as §1
# [22] = molecular target: Gal(b1-4)GlcNAc(b1-3)[Fuc(a1-3)GlcNAc(b1-6)]Gal(b1-4)Glc
# In short: as §1
# Gal6S(b1-4)Glc = molecular target: Gal6S(b1-4)Glc
# In short: as §1
# [23] = molecular target: GalNAc(b1-4)GlcNAc(b1-2)Man(a1-3)[GalNAc(b1-4)GlcNAc(b1-2)Man(a1-6)]Man(b1-4)GlcNAc(b1-4)GlcNAc
# In short: as §1
# GalNAc(b1-6)GalNAc = molecular target: GalNAc(b1-6)GalNAc
# In short: as §1
# GalNAc6S(b1-4)GlcNAc = molecular target: GalNAc6S(b1-4)GlcNAc
# In short: as §1
# [24] = molecular target: Glc(a1-6)Glc(a1-6)Glc(a1-6)Glc
# In short: as §1
# [25] = molecular target: GlcNAc(a1-4)Gal(b1-3)GlcNAc
# In short: as §1
# [26] = molecular target: GlcNAc(b1-2)Man(a1-3)[GlcNAc(b1-4)][GlcNAc(b1-2)Man(a1-6)]Man(b1-4)GlcNAc(b1-4)[Fuc(a1-6)]GlcNAc
# In short: as §1
# [27] = molecular target: GlcNAc(b1-3)Gal(b1-4)GlcNAc
# In short: as §1
# [28] = molecular target: GlcNAc(b1-3)Gal(b1-4)GlcNAc(b1-6)[GlcNAc(b1-3)Gal(b1-3)]GalNAc
# In short: as §1
# [29] = molecular target: GlcNAc(b1-3)[GlcNAc(b1-6)]GalNAc
# In short: as §1
# GlcNAc(b1-6)GalNAc = molecular target: GlcNAc(b1-6)GalNAc
# In short: as §1
# [30] = molecular target: Kdn(a2-3)Gal(b1-4)[Fuc(a1-3)]GlcNAc
# In short: as §1
# [31] = molecular target: Neu5Ac(a2-3)Gal(b1-4)GlcNAc(b1-3)Gal(b1-4)GlcNAc(b1-3)Gal(b1-4)GlcNAc(b1-2)Man(a1-3)[Neu5Ac(a2-3)Gal(b1-4)GlcNAc(b1-3)Gal(b1-4)GlcNAc(b1-3)Gal(b1-4)GlcNAc(b1-2)Man(a1-6)]GalNAc
# In short: as §1
# [32] = molecular target: Neu5Ac(a2-3)Gal(b1-4)GlcNAc(b1-3)Gal(b1-4)GlcNAc(b1-3)GalNAc
# In short: as §1
# [33] = molecular target: Neu5Ac(a2-3)Gal(b1-4)[Fuc(a1-3)]GlcNAc(b1-2)Man
# In short: as §1
# [34] = molecular target: Neu5Ac(a2-6)Gal(b1-4)GlcNAc(b1-2)Man(a1-3)[GlcNAc(b1-2)Man(a1-6)]Man(b1-4)GlcNAc(b1-4)GlcNAc
# In short: as §1
# [35] = molecular target: Neu5Ac(a2-6)Gal(b1-4)GlcNAc(b1-2)Man(a1-3)[GlcNAc(b1-4)][Neu5Ac(a2-6)Gal(b1-4)GlcNAc(b1-2)Man(a1-6)]Man(b1-4)GlcNAc(b1-4)GlcNAc
# In short: as §1
# [36] = molecular target: Neu5Ac(a2-6)Gal(b1-4)GlcNAc(b1-2)Man(a1-3)[Neu5Ac(a2-3)Gal(b1-4)GlcNAc(b1-2)Man(a1-6)]Man(b1-4)GlcNAc(b1-4)GlcNAc
# In short: as §1
# [37] = molecular target: Neu5Ac9Ac(a2-3)Gal(b1-4)GlcNAc
# In short: as §1
# [38] = molecular target: Neu5Gc(a2-3)Gal(b1-4)[Fuc(a1-4)]GlcNAc
# In short: as §1
binder,measurement,setting,value
B1,glycan array binding signal (z-score),[1],0.007
same,glycan array binding signal (z-score),[2],0.824
same,glycan array binding signal (z-score),[3],0.081
same,glycan array binding signal (z-score),[4],-0.265
same,glycan array binding signal (z-score),[5],-1.16
same,glycan array binding signal (z-score),[6],1.45
same,glycan array binding signal (z-score),[7],0.044
same,glycan array binding signal (z-score),[8],5.46
same,glycan array binding signal (z-score),[9],3.95
same,glycan array binding signal (z-score),[10],5.1
same,glycan array binding signal (z-score),[11],9.12
same,glycan array binding signal (z-score),Fuc(a1-4)GlcNAc,0.064
same,glycan array binding signal (z-score),[12],-0.177
same,glycan array binding signal (z-score),[13],1.06
same,glycan array binding signal (z-score),[14],2.41
same,glycan array binding signal (z-score),Gal(b1-3)Gal,-0.039
same,glycan array binding signal (z-score),Gal(b1-3)GalNAc,-0.112
same,glycan array binding signal (z-score),[15],-0.361
same,glycan array binding signal (z-score),[16],0.273
same,glycan array binding signal (z-score),[17],3.48
same,glycan array binding signal (z-score),[18],0.201
same,glycan array binding signal (z-score),[19],2.62
same,glycan array binding signal (z-score),[20],3.01
same,glycan array binding signal (z-score),[21],2.31
same,glycan array binding signal (z-score),[22],4.54
same,glycan array binding signal (z-score),Gal6S(b1-4)Glc,0.208
same,glycan array binding signal (z-score),[23],0.218
same,glycan array binding signal (z-score),GalNAc(b1-6)GalNAc,-0.374
same,glycan array binding signal (z-score),GalNAc6S(b1-4)GlcNAc,0.509
same,glycan array binding signal (z-score),[24],-0.085
same,glycan array binding signal (z-score),[25],0.26
same,glycan array binding signal (z-score),[26],0.417
same,glycan array binding signal (z-score),[27],0.138
same,glycan array binding signal (z-score),[28],-0.907
same,glycan array binding signal (z-score),[29],-0.368
same,glycan array binding signal (z-score),GlcNAc(b1-6)GalNAc,0.042
same,glycan array binding signal (z-score),[30],0.025
same,glycan array binding signal (z-score),[31],3.39
same,glycan array binding signal (z-score),[32],-0.308
same,glycan array binding signal (z-score),[33],-0.66
same,glycan array binding signal (z-score),[34],-0.089
same,glycan array binding signal (z-score),[35],-0.48
same,glycan array binding signal (z-score),[36],-0.988
same,glycan array binding signal (z-score),[37],-0.495
same,glycan array binding signal (z-score),[38],-0.153
